# Measurements from PubChem BioAssay (Tox21).
# Inconclusive results are not listed. The source made the active and inactive calls. Calls follow the shape of the dose curve; as a rule, active = well fitted cell-killing curve with a large enough effect in the repeat runs; inconclusive = weak or mixed curves, or effect the other way; inactive = flat fitted curve, though single readings scatter.
# Experiment: qHTS RealTime-Glo MT Cell Viability Assay in HEK293 cells - 0 hour (AID 1224880); also: top concentration of the series differs between compounds; nearly all actives have a fitted effect of over 45% in size
# Conditions: RealTime-Glo luminescence; series mostly up to 76.8 µM; activity change, negative = cytotoxicity: at the top concentration
# How it was run: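 HEK293 cells mixed with RealTime-Glo reagents (NanoLuc plus cell-permeant prosubstrate) at 600 cells/well, preincubated 5 h at 37 C/5% CO2, then given 23 nL compound in DMSO. Nonlytic luminescence from viable cells was read at 0, 8, 16, 24, 32 and 40 h.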
# % is scaled to controls: 0 for no effect and ±100 for the full control effect.
row,Structure (SMILES),"activity change, negative = cytotoxicity"
1,C[N+](C)(C)CC(O)CCl (configuration not stated),-6.05% (inactive)
2,CCNC(=O)/C=C/c1cccc(Br)c1,5.63% [at 35.3 µM] (inactive)
3,BrC/C=C/CBr,-1.92% [at 15.8 µM] (inactive)
4,O=C(O)c1c(Cl)ccc(Cl)c1Cl,-0.977% (inactive)
5,CCCCCCCCCCCCCCCCI,-2.88% [at 15.8 µM] (inactive)
6,COc1ccc(OC)c(NC(=O)CC(C)=O)c1,6.2% (inactive)
7,CN(C)CCOCCN(C)CCO,4.38% (inactive)
8,CCCCC/C=C/CC(=O)OC,3.18% (inactive)
9,CCCCCCCCCCCCOC(C)=O,2.06% (inactive)
10,COc1cc2c3cc1Oc1cc(ccc1O)C[C@@H]1c4c(cc(OC)c(O)c4Oc4ccc(cc4)C[C@@H]3N(C)CC2)CC[N+]1(C)C,-2.2% [at 35.3 µM] (inactive)
11,O=C(O)CCNC(=O)c1ccccc1,-14.4% [at 35.3 µM] (inactive)
12,C=C[Si](C)(C)O[Si](C)(C)C=C,3.22% (inactive)
13,Nc1cc(C(=O)O)ccc1Cl,-6.51% (inactive)
14,NC(=O)C1(N2CCCCC2)CCN(CCCC(=O)c2ccc(F)cc2)CC1,0.0337% [at 35.3 µM] (inactive)
15,N#CCCOCCOCCC#N,2.6% (inactive)
16,C[C@H](CCC(=O)NCC(=O)O)[C@H]1CC[C@H]2[C@@H]3[C@H](O)C[C@@H]4C[C@H](O)CC[C@]4(C)[C@H]3C[C@H](O)[C@]12C,-0.0792% (inactive)
17,CCS(=O)(=O)CCn1c([N+](=O)[O-])cnc1C,-0.0314% [at 35.3 µM] (inactive)
18,CC(C)(c1ccc(Oc2ccc3c(c2)C(=O)OC3=O)cc1)c1ccc(Oc2ccc3c(c2)C(=O)OC3=O)cc1,-13.2% (inactive)
19,C=CCOc1c(Br)cc(Br)cc1Br,15.4% (inactive)
20,O=C(O)/C=C/c1ccccc1,-7.43% (inactive)
21,CC1=NN(c2ccc(S(=O)(=O)O)cc2)C(=O)C1N=Nc1ccccc1 (configuration not stated),-10.1% (inactive)
22,CCCCC(CC)C(=O)OC(C)C (configuration not stated),2.63% (inactive)
